# Source: PubChem
# Compounds with a hit are over-represented: about 10% of the library has one in this group of screens.
# GLS inhibitor = inhibitors of human glutaminase (GLS). O94925. GLS enzymatic activity, qHTS titration. Potency, µM (doses to about 45.5 µM), for the others: at the highest dose activity change, negative = inhibition, hits mostly inhibitors. 0.21% of 410,000 active. AID 624170; also: % is scaled to controls: 0 for no effect and ±100 for the full control effect
#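 Coupled fluorescence readout: glutamate oxidase/HRP/Amplex Red detect glutamate formed by hKGA from L-glutamine (1 mM solution added). Buffer 45 mM KH2PO4 pH 8.2, 0.02% Tween-20; reads at t0 and 30 min RT.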
# HP1b binding inh = inhibitors of HP1-beta chromodomain binding to methylated histone tails; AID 540317; 0.56% of 390,000 active; Potency, µM (titrated, usually from 114 µM), inactives show at the top dose activity change, negative = inhibition, actives largely listed as inhibitors; AlphaScreen HP1-beta / biotin-H3K9me3 peptide binding; also: nearly all actives have a fitted effect of over 70% in size
#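 HP1-beta protein (50 nM final) preincubated 30 min at room temperature with biotinylated H3(1-18)K9me3 peptide (50 nM) in PBS pH 7.4, 0.01% Tween-20, then compound added for 30 min. AlphaScreen streptavidin donor/nickel chelate acceptor beads (10 ug/mL final), 30 min dark, luminescence read.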
# L3MBTL1 block = inhibitors of human L3MBTL1; Q9Y468; AlphaScreen L3MBTL1–H3K9me1 peptide binding; Potency, µM (titrated, usually from 57.1 µM), for inactives: top-dose activity, negative = inhibition, most hits filed as inhibitors; 0.66% of 230,000 active; also: % is scaled to controls: 0 for no effect and ±100 for the full control effect; nearly all actives have a fitted effect of over 60% in size
#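 AlphaScreen proximity signal between nickel-chelate acceptor and streptavidin donor beads (final 10 ug/mL) reports binding of 50 nM L3MBTL1 to 75 nM biotin-H3 K9me1 peptide; complex incubated with compounds 30 min at room temperature; cefsulodin titration as control.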
# JMJD2A Tudor inh = blocks the human JMJD2A Tudor domain | O75164 | AlphaScreen JMJD2A-Tudor / H3K4me3 peptide binding | Potency, µM (series often up to 114 µM), without a hit: at the top dose activity change, negative = inhibition, usual class: inhibitors | 4.4% of 390,000 active; also: % is scaled to controls: 0 for no effect and ±100 for the full control effect; nearly all actives have a fitted effect of over 50% in size
# G9a inh = inhibitors of human histone lysine methyltransferase G9a; Q96KQ7; G9a H3K9 monomethylation, AlphaScreen, 2 h; Potency, µM (highest dose often 102 µM), for inactives: at the highest dose activity, negative = inhibition, hits mostly inhibitors; 8.8% of 350,000 active; AID 504332; also: % is scaled to controls: 0 for no effect and ±100 for the full control effect; nearly all actives have a fitted effect of over 75% in size
#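 Compounds were preincubated with 20 nM G9a for 15 min, after which biotinylated H3K9 peptide (500 nM) and SAM (20 uM) started a 2 h room-temperature reaction. Monomethylated product was quantified by antibody-based AlphaScreen chemiluminescence.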
# BAZ2B block = inhibitors of human BAZ2B bromodomain | Q9UIF8 | 4.4% of 360,000 active | AID 504333 | AlphaScreen BAZ2B-H3K14Ac peptide displacement | Potency, µM (doses to about 114 µM), for inactives: at the top dose activity change, negative = inhibition, usual class: inhibitors; also: % is scaled to controls: 0 for no effect and ±100 for the full control effect; nearly all actives have a fitted effect of over 60% in size
#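 Inhibition is scored as reduced AlphaScreen emission. The BAZ2B/b-H3(5-23)K14Ac complex (50 nM each) in PBS pH 7.4, 0.01% Tween-20 meets compound (up to 110 uM) for 30 min at RT before bead addition.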
# * = called active by the depositor; ? = inconclusive; / = no result shown; ! = a repeat was not active; [ ] = dose if it differs, or a comment. Calls follow the shape of the dose curve; as a rule, active = well fitted curve in the direction sought with a large enough effect; inconclusive = small, poorly fitted or top-dose-only effect, or another doubt; inactive = no such curve, though single readings can be large; an effect the other way counts as inactive or inconclusive. Potency is read from the fitted curve at half-maximal effect.
SMILES,GLS inhibitor,HP1b binding inh,L3MBTL1 block,JMJD2A Tudor inh,G9a inh,BAZ2B block
COc1ccc(/C(C)=N/NC(=O)c2cccc(S(=O)(=O)N3CCCC3)c2)c(O)c1,11%,-3%,6.3µM*,?,63%[2.33 µM],2.8µM*
N#CC1=C(N)Oc2cc(N)ccc2C1c1ccccc1Cl (configuration not stated),-9%,25%,2%,-19%,/,?
Cc1cccc(N=C(NO)c2nonc2N)c1,9%,28%,8%,-4%[57.1 µM],6%,-3%
Cc1cccc(C(=O)NC(=S)Nc2ccccc2C(=O)O)c1,0%,?,1%,-25%,45µM*,-11%
COc1cccc(NC(=O)c2csc3c2CCCCC3)c1,-3%,56%,/,4%,10%[59 µM],1%
CN=C(NC)NCc1ccccc1,-4%,/,/,/,/,/
CCCN(CCC)CC(O)Cn1cc(/C=C/C(=O)c2ccccc2)c2ccccc21 (configuration not stated),3%,9%,/,?,?,/
CCc1cccc(C)c1NC(=S)NCc1ccc2[nH]c(C)cc2c1,9%,5%,-13%,?,?,40µM*
COc1ccc(CN2CCN(C(=O)C3CCN(C(=O)Nc4ccccc4)CC3)CC2)cc1OC,7%,50%,1%,-7%,/,/
O=C(Nc1cccnc1)c1cc(-c2cccc(Cl)c2)on1,0%,3%,/,25µM*!,10%,4%
CS(=O)(=O)N1CCN(Cc2ccc(C(F)(F)F)cc2)CC1,5%,?,/,1.6µM*,3.2µM*,?
CCOC(=O)c1ccc(CC(=O)c2ccc(O)cc2O)o1,22%,39%,/,-13%,22µM*,-8%
Cc1ccc(Nc2nnc(SCC(=O)NC3CCCc4ccccc43)s2)cc1 (configuration not stated),1%,13%,-3%,-14%,79µM*,11%
O=C(Nc1ccccc1C(=O)NCCN1CCOCC1)c1ccco1,5%,19%,22%,0%,50µM*,-4%
COc1ccc(N2CCN(C(=O)CCc3ccc(S(=O)(=O)NCC(C)C)cc3)CC2)cc1,35%,-10%,-17%,-32%,7.1µM*,-35%
CCOC(=O)c1c(C)[nH]c(C(=O)CN2C(=O)NC3(CCCC3)C2=O)c1C,-8%,22%,3%,-15%,/,-11%
CN1CCN(C2=CC3=CC(=C(C#N)C#N)CCC3CC2)CC1 (configuration not stated),-13%,1%,/,-21%,?,?
CCN(CC)c1ccc(S(=O)(=O)N2CCOCC2)cc1NC(=O)CSc1nncn1C,17%,31%,1%,-19%,?,13%
CSC1=NCCN1C(=O)c1c(F)cccc1Cl,-12%,51%,/,-4%,50µM*,-1%
O=C(CSc1ccccc1C(=O)NCc1ccccc1)NC12CC3CC(CC(C3)C1)C2,1%,26%,0%,-16%,10µM*,-8%
CCc1ccccc1NC(=O)c1ccc2[nH]c(C)c(C)c2c1,-2%,29%,/,-25%,2%[59 µM],21%
Clc1cncc(Cl)c1NNc1c2ccccc2nc2ccccc12,7%,1%,2%,?,1.3µM*,?
O=C(CCl)Nc1nc(-c2ccco2)c(-c2ccco2)s1,2%,?,-8%,?,11µM*,50µM*
CC(C)(C)c1cc[n+](C2=C([O-])c3ccccc3C(=O)/C2=N\S(=O)(=O)c2ccccc2)cc1,3%,25%,-27%,-1%,/,-37%
CCn1c(-c2ccc([N+](=O)[O-])cc2)n[nH]c1=S,-11%,22%,-1%,3.5µM*,4µM*,-30%
CCCCN(CC)Cc1ccc(CNC(=S)Nc2ccc(C)cc2Cl)o1,1%,3%,/,-34%,35µM*,4%
COc1ccc(-c2nnc(SCC(=O)N(C)Cc3ccccc3)o2)cc1OC,-7%,25%,/,-12%,-2%[59 µM],3%
